From PubChem BioAssay AID1745849 (National Center for Advancing Translational Sciences (NCATS), 2022)
Screen size: about 2,100 compounds; about 320 (15%) were called active. About 52% were inconclusive and are not listed. This is one part of the list. Unmarked numbers belong to inactive results. The call rests on the fitted dose curve; in most records, active means well fitted cell-killing curve with a large enough effect; inconclusive means small, poorly fitted or top-dose-only effect, or effect the other way; inactive means flat fitted curve, though single readings scatter.

Experiment: Viability Counterscreen for CMV-Luciferase Assay of Inhibitors of ATXN expression; further: nearly all actives have a fitted effect of over 55% in size
Settings: HEK-293 CMV-luciferase cells viability, protease fluorescence, 24 h; series mostly up to 57.5 µM
Excerpt: PI: Daniel Scoles Ph.D. University of Utah School of Medicine, Salt Lake City, Utah MLPCN Grant: NS073009 Spinocerebellar ataxia type 2 (SCA2) is a multisystem neurodegenerative disease caused by a dominantly acting mutation leading to expansion of a polyQ domain in the ataxin-2 protein (ATXN2). SCA2 patients develop progressive ataxia and later lose function in other neuronal systems. Prominent parkinsonian signs develop in some patients. Like many neurodegenerative disorders, no symptomatic or disease-modifying treatments are known. The primary objective of the proposed research is to identify compounds inhibiting ATXN2 expression and to test them for efficacy in SCA2 mouse models. We have developed a cell-based assay paired with an in vivo mouse model using identical luciferase expression constructs. This approach takes advantage of an ATXN2-luciferase transgene, with the luciferase gene flanked by the upstream and downstream portions of the ATXN2 gene. Here we describe a 5-7 dose quantitative high thoroughput screen (qHTS) for compounds lowering ATXN2 expression. We screened the NIH Molecular Libraries Small Molecule Repository (MLSMR) and NCGC's mechanistically annotated (MIPE) and drug repurposing (NPC) collections of compounds for lowering expression of an ATXN2-luciferase reporter in HEK-293 cells. The assay is a multiplexed cell viability assay to ensure target reduction in the absence of cytotoxicity. Secondary qHTS assays included a CMV-luciferase reporter expressed in HEK-293 cells as well as a biochemical assay using recombinant luciferase to detect inhibitors of the reporter enzyme. Compounds that inhibit ATXN2 expression but is not cytotoxic were selected for confirmatory and secondary screens.
PROTOCOL TABLE (as described by Inglese J, Shamu CE and Guy RK. 2007) SEQUENCE No. (e.g., 1, 2, 3, etc.); […] (e.g., Cells, Incubation, Reagent, etc.); VALUE; DESCRIPTION. 1; Cells; 4 uL; white, solid bottom, 1536-well Greiner assay plate. 2; Incubation; 2 hr; 37 degree C in 5% humidified CO2. 3; Compounds; 23 nL; Kalypsis pintool (Wako USA) equipped with a 1536-well pin head. 4; Incubation; 24 hr; 37 degree C in 5% humidfified CO2. 5; Reagent; 1 uL; Gly-Phe-7-Amino-4-trifluoromethylcoumarin. 6; Incubation; 30 min; 37 degree C in 5% humidfified CO2. 7; Detection; Fluorescence; Viewlux plate reader (PerkinElmer). 8; Reagent; 3 uL; SteadyGlo luciferase solution (Promega). 9; Incubation; 5 min; room temperature. 10; Detection; Luminescence; ViewLux plate reader (PerkinElmer). NOTES (numbers refer to Sequence numbers above) 1. HEK-293 cells expressing CMV-luciferase reporter (designated as SC cells) were suspended in phenol-red free DMEM and dispensed in assay plates using a Multidrop Combi dispenser (Thermo Fisher Scientific). 2. Assay plates were incubated. Evaporation was prevented by covering assay plates with metal lids containing holes to allow gas diffusion. 3. Compounds were added in a dose response manner with the final concentrations of 57, 11.4, 2.28, 0.46, 0.091, 0.018, 0.0037 uM. Vehicle-only plates, with DMSO being pin-transferred to columns 5-48, were inserted uniformly at the beginning and the end of each library to monitor and record any shifts in assay performance. 5. 125 uM Gly-Phe-7-Amino-4-trifluoromethylcoumarin (MP Biomedicals) working concentration was used at a final concentration of 25 uM. 7. To assess cell viability; the assay plates were read using the ViewLux high-throughput CCD imager (PerkinElmer), wherein single end-point fluorescence measurement was acquired (excitation 405/10; emission 540/25 nm). 8. Detection reagent SteadyGlo Luciferase (Promega) was added to the assay plate. 10. Luminescence is then measured on the ViewLux imager equipped with a clear emission filter using a 2 sec exposure. […]
On the % scale 0 is the no-effect control and ±100 the full control effect; potency means the concentration at half of the fitted maximal effect.

Row | SMILES | Potency | activity change, negative = cytotoxicity
1 | COC(=O)C(O)(c1ccc(NC(=S)NC(=O)c2ccc(Cl)cc2Cl)c(C)c1)C(F)(F)F (configuration not stated) | – | 1.53% [at 11.4 µM]
2 | C[C@]12CC[C@H](O)C[C@H]1CC[C@@H]1[C@@H]2CC[C@]2(C)[C@@H](C3=CC(=O)OC3)CC[C@]12O | 0.794 µM (active) | –
3 | CCCCCn1c(=O)c(C(=O)NCc2ccccn2)c(O)c2ccccc21 | – | -15.5% [at 11.4 µM]
4 | CC1CC(C)CC(C)C(O)C(C#N)=CC=CCC(C2CCCC2C(=O)O)OC(=O)CC(O)C(C)C1 (configuration not stated) | 0.398 µM (active) | –
5 | O=C1NC(=O)C2(CCCc3ccc(N(CCCl)CCCl)cc32)N1 (configuration not stated) | 11.2 µM (active) | –
6 | CC12CCC3C(CCC4(O)CC(O)CCC34C=NO)C1(O)CCC2C1=COC(=O)C1 (configuration not stated) | 0.891 µM (active) | –
7 | COc1cccc2c1C(=O)c1c(O)c3c(c(O)c1C2=O)CC(O)(C(C)=NO)CC3OC1CC(N)C(O)C(C)O1 (configuration not stated) | 14.1 µM (active) | –
8 | CN1C2CCC1/C(=C/c1ccccn1)C(=O)/C2=C\c1ccccn1 | 0.708 µM (active) | –
9 | CCC1(OC(=O)CN)C(=O)OCc2c1cc1n(c2=O)Cc2cc3ccccc3nc2-1 (configuration not stated) | – | 14.6% [at 11.4 µM]
10 | Cc1ccc(-c2nc(N(C)C3CCN(C)CC3)c3ccccc3n2)cc1 | inactive | –
11 | COC(=O)c1nc(-c2ccc3c(n2)C(=O)C(N)=C(OC)C3=O)c(N)c(-c2ccc(OC)c(OC)c2O)c1C | 20 µM (active) | –
12 | CC[C@@]1(O)C(=O)OCc2c1cc1n(c2=O)Cc2cc3c(NC(=O)CN)cccc3nc2-1 | – | 25.7% [at 11.4 µM]
13 | C[C@@H]1O[C@@H](O[C@@H]2C=C3CC[C@@H]4C(CC[C@]5(C)[C@@H](c6ccc(=O)oc6)CC[C@]45O)[C@@]3(C)CC2)[C@H](O)[C@H](O)[C@H]1O (some centres not stated) | 8.91 µM (active) | –
14 | CC(=NCCc1c[nH]c2ccccc12)c1c(O)n(Cc2ccccc2)c(=O)[nH]c1=O | inactive | –
15 | O=C(NN=Cc1ccc(N(CCCl)CCCl)cc1)c1cc(=O)[nH]c(=O)[nH]1 | inactive | –
16 | C[C@H]1CCC[C@@H](O)CCC/C=C/c2cc(O)cc(O)c2C(=O)O1 | 1.58 µM (active) | –
17 | C[C@H]1CCC[C@H](O)CCCCCc2cc(O)cc(O)c2C(=O)O1 | – | -5.55% [at 11.4 µM]
18 | CCC(C)N1C(=O)/C(=C\c2cnc(N(C)C)nc2)C(=O)NC1=S (configuration not stated) | inactive | –
19 | CCCCCOc1ccc(C)cc1CN(CCCl)CCCl | 22.4 µM (active) | –
20 | Cc1ccc(/C=C2\C(=O)NC(=S)N(c3ccccc3F)C2=O)s1 | 3.98 µM (active) | –
21 | CSCCC(c1nnnn1-c1c(C)cccc1C)N1CCC2(CC1)C(=O)NCN2c1ccccc1 (configuration not stated) | 28.2 µM (active) | –
22 | CC1OC(OC2C(O)CC(OC3C(O)CC(OC4CCC5(C)C(CCC6C5CCC5(C)C(C7=CC(=O)OC7)C(O)CC65O)C4)OC3C)OC2C)CC(O)C1O (configuration not stated) | 0.251 µM (active) | –
23 | O=c1[nH]c2ccccc2n1C1CCN(C(CCc2ccccc2)c2nnnn2C2CCCC2)CC1 (configuration not stated) | 11.2 µM (active) | –
24 | CC(=O)OC1CC2(O)C3CCC4CC(O)CCC4(C)C3CCC2(C)C1C1=CC(=O)OC1 (configuration not stated) | 0.501 µM (active) | –
25 | COc1ccc2c(c1)C(c1ccc(N(CCCl)CCCl)cc1)=NCC2 | inactive | –
26 | COc1ccc(CCNCc2ccc(F)cc2)cc1OC | – | -21.2% [at 11.4 µM]

Row | SMILES | Potency | activity change, negative = cytotoxicity
27 | C[C@H]1[C@@H](OS(=O)(=O)O)C[C@@H]2C[C@H]([C@@H](O)c3cc(=O)[nH]c(=O)[nH]3)NC3=NC[C@H]1N32 | 12.6 µM (active) | –
28 | Cc1cccc(C)c1-n1nnnc1C(c1cc2ccccc2o1)N1CCC(n2c(=O)[nH]c3ccccc32)CC1 (configuration not stated) | 7.94 µM (active) | –
29 | Oc1c(Cl)cccc1Cc1cc(Cl)cc(Cl)c1O | 15.8 µM (active) | –
30 | O=C(Nc1ccc(OC(=O)N2CCCCC2)cc1)N1CCOCC1 | inactive | –
31 | CC12CCC(O)CC1CCC1C2CCC2(C)C(C3=CC(=O)OC3)C(O)CC12O (configuration not stated) | 7.94 µM (active) | –
32 | C[C@@H]1C[C@@H]([C@H](O)CC2CC(=O)NC(=O)C2)C(=O)[C@@H](C)C1 | 1.78 µM (active) | –
33 | CCCCCCC(=O)N/N=C/c1c(O)n(CCCC)c(=S)[nH]c1=O | inactive | –
34 | CC(C)(C)n1nnnc1C(CCc1ccccc1)N1CCC(n2c(=O)[nH]c3ccccc32)CC1 (configuration not stated) | 20 µM (active) | –
35 | COC12C(COC(N)=O)C3=C(C(=O)C(C)=C(N)C3=O)N1CC1C2N1C (configuration not stated) | 12.6 µM (active) | –
36 | O=[N+]([O-])c1oc2ccc3ccccc3c2c1CCO | 20 µM (active) | –
37 | CN1C(=O)NC(=O)/C(=C\C=C\c2ccccc2[N+](=O)[O-])C1=O | 7.94 µM (active) | –
38 | CCC(C)(O)C(=O)OC1C(=O)OC2CC3C(C)=CC(=O)C(O)C3(C)C3C4(O)OCC23C1C(C)C4O (configuration not stated) | 0.316 µM (active) | –
39 | CCCCCCC(=O)N/N=C/c1c(O)n(CCc2ccccc2)c(=O)[nH]c1=O | 8.91 µM (active) | –
40 | COc1ccc(CC2C(=O)NC(C)C(=O)N(C)C3C(=O)N(C)C(Cc4ccc(O)c(c4)Oc4ccc(cc4)C3O)C(=O)NC(C)C(=O)NC(C)C(=O)N2C)cc1 (configuration not stated) | 0.355 µM (active) | –
41 | CCCCN=C[C@]12CCC(O)CC1(O)CCC1[C@@H]2CC[C@]2(C)[C@H](C3C=CC(=O)O3)CCC12O (some centres not stated) | 1.78 µM (active) | –
42 | O=C(CSC1c2ccccc2-c2ccccc21)N/N=C/c1ccccc1O | 3.55 µM (active) | –
43 | c1ccc2sc(N3CCNCC3)nc2c1 | inactive | –
44 | C[C@]12CCC3C(CCC4=CC(O)CC[C@@]43/C=N/O)C1(O)CCC2C1=CC(=O)OC1 (some centres not stated) | 1.41 µM (active) | –
45 | O=C1NC(=O)N(CCc2ccc(F)cc2)C(=O)/C1=C/C=C/c1ccccc1 | 7.94 µM (active) | –
46 | C=CCCC[C@@H]1OC(=O)CNC(=O)C([C@@H](C)CC)NC(=O)[C@@H]2CCCN2C(=O)C([C@@H](C)CC)OC(=O)[C@H](Cc2ccccc2)N(C)C(=O)[C@H](C(C)C)NC(=O)C1(C)C (some centres not stated) | 3.55 µM (active) | –
47 | C1=NCCc2c1[nH]c1ccccc21 | – | 1.29% [at 11.4 µM]
48 | COC1C(O)C(C)OC(OC2C(Oc3cccc4c(O)c5c(=O)oc6ccc(C)c7c(=O)oc(c34)c5c67)OC(C)C(O)C2O)C1O (configuration not stated) | – | 7.77% [at 11.4 µM]
49 | c1ccc(CNc2c3c(nc4ccccc24)CCC3)cc1 | inactive | –
50 | COc1ccc(CC2NCC(O)C2OC(C)=O)cc1 (configuration not stated) | 0.282 µM (active) | –
51 | N[C@@H](Cc1ccc(N(CCCl)CCCl)cc1)C(=O)O | 12.6 µM (active) | –
52 | CC(C)CNc1c2c(nc3ccccc13)CCC2 | – | -29.7% [at 11.4 µM]
